Source: PubChem BioAssay
HSF1 activator = HSF-1 activators, primary screen, NIH3T3-HGL cells, MG132 stress, luminescence, single point; NIH3T3-HGL HSF-1 luciferase reporter, 8 h; 100% = twice DMSO control signal; 1.7% of 300,000 active; activation, % at 9 µM;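 active means mean replicate activation of at least 50% with a set share of replicates each reaching 50%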;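 further: 0% = median of the neutral control wells and 100% = twice that signal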
Hsp70 act = Hsp70 transcriptional activators, primary screen, cell-based, HeLa, Hsp70 promoter luciferase, luminescence, 10 µM; HeLa Hsp70 promoter luciferase reporter; scaled: vehicle 0, proteasome-inhibitor control 100%; activation, % at 10 µM; 0.04% of 200,000 active; AID 1203, 2008;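 active means activation above the mean across all tested compounds plus 3 SD, cutoff set per campaign, cut at about 5.5% in these data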;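 further: 100% = MG132 at 30 µM as the positive control and 0% = DMSO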
S1P4 agonist = S1P4 receptor agonists, primary screen, cell-based | Sphingosine 1-phosphate receptor 4 (Homo sapiens), O95977 | S1P4-expressing cell line, agonist reporter assay | activation, % at 4.98 µM | 0.35% of 220,000 active; in the data active means activation above about 11%;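 further: 0% = DMSO vehicle and 100% = reference agonist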
HSF1 inh = HSF1 inhibitors in luciferase reporter cells, primary screen, cell-based, NIH3T3, luminescence. NIH3T3-HGL HSE-luciferase, MG132-induced, luminescence 8 h; hits give low values. activity change, negative = inhibition, % at 7.5 µM (by protocol). 0.77% of 300,000 active. AID 2098, 2009;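 active means more than half of replicate wells show activity change below -50%, luminescence cut by over half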;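 further: luciferase reports HSF-1 transcriptional activity via heat shock element; 0% = median of DMSO wells and -100% = zero luminescence signal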
S1P3 antagonist = S1P3 receptor antagonists, primary screen, cell-based. inhibition, % at 4.98 µM. CHO S1P3 NFAT-BLA reporter, FRET fluorescence, antagonist mode. 0.27% of 170,000 active. AID 485, 2006. Sphingosine 1-phosphate receptor 3 (Homo sapiens), Q99500;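 active means inhibition above the plate cutoff, the mean inhibition of test wells on that plate plus 3 SD, cut at about 28% in these data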;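 further: cells challenged with S1P at its EC80 of 0.8 µM; blue over green emission ratio from cleaved BLA substrate after 4 h stimulation; 0% = S1P-stimulated wells and 100% = unstimulated DMSO-only wells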
Target sequence (Q99500 whole entry, looked up): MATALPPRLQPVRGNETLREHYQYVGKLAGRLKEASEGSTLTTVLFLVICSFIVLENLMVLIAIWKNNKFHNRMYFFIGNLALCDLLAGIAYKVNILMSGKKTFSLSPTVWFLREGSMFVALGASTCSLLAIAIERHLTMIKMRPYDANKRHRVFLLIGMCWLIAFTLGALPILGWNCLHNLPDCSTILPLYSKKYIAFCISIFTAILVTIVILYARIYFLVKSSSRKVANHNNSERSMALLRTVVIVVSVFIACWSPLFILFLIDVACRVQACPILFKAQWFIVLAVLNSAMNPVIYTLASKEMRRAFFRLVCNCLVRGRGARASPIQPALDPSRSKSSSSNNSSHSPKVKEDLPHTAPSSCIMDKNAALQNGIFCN
S1P4 antag = S1P4 receptor antagonists, primary screen, cell-based. 0.26% of 220,000 active. S1P4-expressing cells, antagonist mode, reporter read-out. AID 1510, 2009. inhibition, % at 4.98 µM. Sphingosine 1-phosphate receptor 4 (Homo sapiens), O95977; in the data active means inhibition above about 29%;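 further: 0% = wells stimulated with agonist and 100% = vehicle wells without agonist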
* marks the source's active call; other numbers are inactive results; . = no result given. In the library only some 2.9% were active in any assay of this set; here they are far more common.

SMILES	HSF1 activator	Hsp70 act	S1P4 agonist	HSF1 inh	S1P3 antagonist	S1P4 antag
Cc1ccc(O)c(C(=O)c2cnc3c(c2)c(-c2ccc(F)cc2)c(C#N)c(=O)n3C)c1	63.0*	0.1	0.0	33.5	-13.1	-19.0
CS(=O)(=O)N1N=C(c2ccc(Br)cc2)CC1c1ccc2c(c1)OCO2 (stereo not given)	76.8*	0.1	1.7	41.9	.	-10.9
Cc1ccccc1NC(=O)COC(=O)c1ccc(S(C)(=O)=O)c([N+](=O)[O-])c1	-93.6	0.4	-1.7	-93.0*	4.9	13.1
CSc1ccccc1NC(=O)C1=CC(c2ccc(C)cc2)=NS(=O)(=O)N1C	-65.0	.	.	-56.5*	.	.
Cn1c(=O)c2c(nc(N/N=C/c3ccc(OC(=O)c4ccco4)cc3)n2Cc2ccc(F)cc2)n(C)c1=O	55.5*	-0.4	2.4	23.5	-4.6	-0.3
Cc1nnc(N/N=C/c2ccccc2O)n1N	71.3*	-0.3	2.5	48.7	-6.7	-2.8
CCOCCn1c(CN2CCc3ccccc3C2)nc2c1c(=O)n(C)c(=O)n2C	-4.5	.	0.5	10.3	-10.6	-10.0
COc1ccc(CN2CCCC(C(=O)c3cccc(C(F)(F)F)c3)C2)cc1O (stereo not given)	8.5	-0.2	1.2	-0.4	-3.0	-21.8
Cc1ccc(S(=O)(=O)NC(C)C(=O)Nc2ccc3c(c2)OCO3)cc1 (stereo not given)	-10.7	.	.	3.0	.	.
COc1cc2c(cc1NC(=O)CSc1ccc(C)cc1)oc1ccccc12	15.5	-0.2	1.1	11.5	.	-16.9
O=C(Nc1ncccn1)c1ccc(C(F)(F)F)cc1	13.0	-0.2	1.6	-14.4	-0.6	-12.3
COC(=O)c1cn(N(C)c2ncc(C(F)(F)F)cc2Cl)c(=O)c2ccccc12	4.4	-0.4	-1.6	1.5	.	-13.2
Cc1ccc(S(=O)(=O)NCc2ccccc2)s1	-7.0	.	.	-8.3	.	.
CCOc1ccc(NC(=O)COC(=O)C2(C)CC2(Cl)Cl)c([N+](=O)[O-])c1 (stereo not given)	-62.3	0.3	1.6	-53.3*	2.5	6.2
CC(NC(=O)CCCN1C(=O)c2ccccc2C1=O)c1ccc2c(c1)CCCC2 (stereo not given)	203.3*	-0.3	0.8	118.1	.	11.5
Cc1ccc(CS(=O)(=O)CCC(=O)NCCCN2CCCC2)cc1	8.1	-0.2	1.0	-2.5	81.7*	-14.5
Cc1cc(=O)c2n(Cc3ccccc3Cl)nc[n+]2[nH]1	91.3*	-0.2	1.2	53.8	.	-7.1
COC(=O)c1ccc(CNC(=O)COC(=O)CCN2C(=O)C3CC=CCC3C2=O)cc1 (stereo not given)	-7.9	.	.	-13.7	.	.
Cc1cc(C)cc(OCCNC(=O)c2cc(S(=O)(=O)N3CCOCC3)ccc2F)c1	16.5	.	.	-3.3	.	.
CCc1ccc2c(c1)C(=O)c1ccccc1C2=O	81.1*	-0.3	0.9	39.5	-5.5	-11.3
Cc1ccc(S(=O)(=O)n2nc(C)cc2C)cc1	4.6	-0.3	-0.8	-0.1	.	12.6
O=C(COC(=O)c1ccc(O)cc1O)Nc1nnc(-c2ccccc2)o1	5.3	.	.	-6.5	.	.
COC(=O)c1cc([N+](=O)[O-])c(-n2cncn2)c([N+](=O)[O-])c1	7.0	-0.3	0.1	-5.5	-19.6	-0.5
Fc1ccc(Sc2ccccc2CNC2=NCCN2)cc1	55.3*	-0.5	-2.0	9.5	-14.9	-11.5
O=C(CSc1nc2[nH]ncc2c(=O)n1-c1ccccc1Br)NCc1ccco1	3.2	-0.2	-0.7	-6.4	82.8*	-10.6
SMILES	HSF1 activator	Hsp70 act	S1P4 agonist	HSF1 inh	S1P3 antagonist	S1P4 antag
O=C(NNC(=O)C1CC=CCC1)c1ccccc1O (stereo not given)	6.4	.	.	-2.6	.	.
Cc1ccc(S(=O)(=O)N(Cc2cc3cc4c(cc3[nH]c2=O)OCCO4)CC2CCCO2)cc1 (stereo not given)	22.7	-0.3	0.5	3.4	18.6	-8.9
COCCCNC(=O)c1ccccc1Oc1ccccc1	7.5	-0.3	1.1	-4.3	-12.9	1.4
CN1CCN(C(N)=NC(=O)c2ccccc2)CC1	-12.8	-0.2	1.6	-3.9	2.1	4.4
O=c1[nH]c(CSc2ncnc3sccc23)nc2ccccc12	56.1*	.	1.4	29.8	-3.5	-1.0
CCOc1ccc(OCC(=O)Nc2ccc(OC)cc2[N+](=O)[O-])cc1	7.0	-0.1	-2.4	-10.2	-21.6	-2.5
O=C(/C=C/c1cccc([N+](=O)[O-])c1)NC(=S)Nc1ccc(CN2CCOCC2)cc1	135.9*	-0.3	4.8	83.8	-15.2	5.5
O=C1CSC(=S)N1/N=C/c1cccc(C(F)(F)F)c1	68.3*	.	.	52.2	.	.
O=C(N/N=C(\c1ccccc1)c1cccnc1)c1cccc(F)c1	126.9*	.	.	100.0	.	.
COc1ccc(-n2c(SCC3OCCO3)nc3c(sc(=S)n3-c3ccccc3)c2=O)cc1OC	0.3	0.0	-1.3	4.2	3.2	3.7
CCn1c(CNc2ccc(Cl)cc2)nnc1SCC(=O)NCc1ccccc1	60.2*	-0.1	-3.4	44.3	13.4	3.7
CS(=O)(=O)c1ccc(C(=O)OCc2nnc(-c3ccccc3)o2)cc1[N+](=O)[O-]	225.1*	0.1	-0.3	178.4	5.3	14.2
CCOC(=O)c1cnc2ccc(OCC)cc2c1N1CCN(C)CC1	-12.9	-0.2	0.1	7.5	-16.9	-5.7
CCOC(=O)N/N=C\c1ccccc1OC/C=C/c1ccccc1	55.5*	.	.	23.5	.	.
COc1cccc(N(CC(=O)NC2CCCCC2)C(=O)CCC(=O)Nc2nccs2)c1	-17.9	.	.	-1.0	.	.
CCCn1c(N)c(Sc2ccc(C)cc2)c(=O)n(CCC)c1=O	72.8*	-0.2	2.5	56.5	-4.8	-11.7
O=CN1CCN(S(=O)(=O)c2ccc(S(=O)(=O)NC3CCCCC3)cc2)CC1	16.8	.	.	1.2	.	.
CC1CCCCC1NC(=O)CCS(=O)(=O)c1cc2c(cc1Cl)NC(=O)CO2 (stereo not given)	-4.4	.	.	-5.0	.	.
O=C(CCC(=O)c1ccc(Br)cc1)Nc1cccnc1	-88.3	0.0	0.9	-85.0*	-5.6	18.2
N#C/C(=C\c1ccccc1[N+](=O)[O-])c1nc(C2CC2)cs1	51.0*	-0.2	0.7	33.9	14.6	-5.3
Cc1occc1C(=O)N/N=C/c1cccc2ccccc12	63.5*	.	.	27.0	.	.
O=c1c2ccccc2nnn1COc1cccc(Cl)c1	73.6*	-0.1	0.9	55.3	13.9	8.1
C=CCN1C(=O)c2ccccc2Sc2ccc(C(=O)NCCC)cc21	28.9	.	.	7.0	.	.
NC(=O)c1c(NC(=O)c2ccccc2F)sc2c1CCCC2	75.0*	.	.	39.2	.	.
Cc1ccc(S(=O)(=O)N(C)C)cc1[N+](=O)[O-]	-16.5	.	-0.1	-0.5	-17.8	4.1
Cc1cccc2c(N=Nc3ccccc3)c(O)[nH]c12	61.1*	.	.	25.9	.	.
Cc1cc(Nc2ccc3c(c2)OCCO3)c2cc(Cl)ccc2n1	-58.2	-0.1	0.2	-57.5*	0.4	-18.6
CCOCC(=O)Nc1nc2ccc(C)cc2s1	37.1	0.7	1.0	25.4	.	-12.4
C[C@@H]1NC(=O)[C@H](CCCN=C(N)N)NC(=O)c2cc([N+](=O)[O-])cc(I)c2OCC[C@@H](C(=O)NC(CC(=O)O)C(N)=O)NC1=O (stereo not given in full)	-3.3	-0.5	0.5	2.5	-8.7	-9.1
